# In PubChem BioAssay (NCI):
# Compounds without any hit were thinned out: in the full panel of roughly 83,000, 20% have a hit.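 The test compound was applied at a single concentration to cells in 96-well plates for 48 hours, and percent growth was recorded.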 Activity calls are given as the source filed them. The calls were made as follows: active = growth percent below 10; inactive = the rest.
# System: MDA-MB-468 breast
# Assay: NCI-60 one-dose screen, 48 h (100 = growth as untreated, 0 = no growth, -100 = all killed)
# Details: 10 µM unless noted
row,SMILES,growth
1,CC(C)=CCc1c(O)c(C(=O)CC(C)C)c(O)c2c(-c3ccccc3)cc(=O)oc12,23.1% (inactive)
2,COc1cc([C@@H]2c3cc4c(cc3[C@H](OC(C)=O)[C@H]3COC(=O)[C@@H]23)OCO4)cc(OC)c1OC,-40.2% (active)
3,O=C1Nc2ccccc2C2c3cccn3-c3ccccc3CN12 (stereo not given),30.5% (inactive)
4,COc1cc(/C=C/[N+](=O)[O-])cc(OC)c1,-61.2% (active)
5,O=C1OCC2=C1C(c1ccccc1)c1cc3c(cc1N2)OCO3 (stereo not given),-9.05% (active)
6,COc1ccc(C/C(C)=C(\c2ccc(OCCN3CCOCC3)cc2)c2ccc(OC(=O)Cc3ccccc3)cc2)cc1,-33.4% (active)
7,O=P1(N(CCCl)CCCl)NCCCO1 (stereo not given),108% (inactive)
8,COC(=O)CCc1c[nH]c2ccc(N(CCCl)CCCl)cc12,8.73% (active)
9,C[C@]12CCc3sc(Nc4ccc(F)cc4)nc3C1=CC[C@@H]1[C@@H]2CC[C@]2(C)C(=O)CC[C@@H]12,40.8% (inactive)
10,c1ccc(CCN2CCCCC2Cc2ccccc2)cc1 (stereo not given),103% (inactive)
11,COC(=O)[C@@H](C)C[C@H](Cc1ccccc1)NC(=O)c1csc([C@@H](C[C@H](C(C)C)N(C)C(=O)[C@@H](NC(=O)[C@H]2CCCCN2C)C2CC2)OC(C)=O)n1,0.846% (active)
12,O=CN1N=C(c2ccccc2)CC1c1sc(N(CCCl)CCCl)nc1Cl (stereo not given),94% (inactive)
13,O=[N+]([O-])c1ccc(N2CCOCC2)c2c1no[n+]2[O-],2.62% (active)
14,O=c1c2ccccc2nc(-c2ccccc2Cl)n1-c1nnc(C(F)(F)F)s1,19.7% (inactive)
15,CC(Cc1ccc2c(c1)OCO2)NN (stereo not given),105% (inactive)
16,O=C1C=Cc2ccccc2C1=O,104% (inactive)
17,CC(=O)Cc1ccc2c(c1)OCO2,103% (inactive)
18,COc1ccccc1/C=C/[N+](=O)[O-],22.6% (inactive)
19,C#C[C@]1(OC(=O)CCCCCC)CC[C@H]2[C@@H]3CCC4=CC(=O)CC[C@@H]4[C@H]3CC[C@@]21C,39.6% (inactive)
20,O=C(O)C(O)C(O)C1[O][Sb]([c]2ccc([N+](=O)[O-])cc2)[O]C1CO (stereo not given),98.2% (inactive)

row,SMILES,growth
1,Cc1ccccc1O,103% (inactive)
2,CC(CC1CCCCC1)NCc1ccccc1 (stereo not given),102% (inactive)
3,COc1ccc(C2=NN(c3ccccc3)C(c3sc(N(CCCl)CCCl)nc3Cl)C2)cc1 (stereo not given),69.3% (inactive)
4,Cc1ccc(C(Cc2ccccc2)NCCO)cc1 (stereo not given),96.7% (inactive)
5,CC(=O)c1cccc(S(=O)(=O)F)c1,93.6% (inactive)
6,CNc1ccc(C(=O)CC(O)CCC(C)C2OC(=O)CC(O)CC(=O)CC(O)CC(O)CC(O)CC(O)CC3(O)CC(O)C(C(=O)OC)C(CC(O[C@@H]4O[C@H](C)[C@@H](O)[C@H](N)[C@@H]4O)/C=C/C=C/C=C/C=C/C=C/C=C/C=C/C2C)O3)cc1 (stereo not given in full),36.5% (inactive)
7,N#C[S-].[Au+].c1ccc(CN2[CH-]N(Cc3ccccc3)C(c3ccccc3)=C2c2ccccc2)cc1,-3.8% (active)
8,CCN1CC2(CN(CC)C1=S)C(=O)NC(=O)NC2=O,116% (inactive)
9,Cc1cc2c(cc1-c1ccnc(/C=C/C(=O)O)c1)C(C)(C)CCC2(C)C,97.1% (inactive)
10,C[C@]12CCc3sc(Nc4ccc(O)cc4)nc3C1=CC[C@@H]1[C@@H]2CC[C@]2(C)C(=O)CC[C@@H]12,-36.9% (active)
11,Cc1ccc2c(C(C[N+](=O)[O-])c3cccs3)c(-c3ccccc3)[nH]c2c1 (stereo not given),-5.47% (active)
12,CC1(C)N=C(N)N=C(N)N1c1ccc(CCC(=O)Nc2ccc(S(=O)(=O)F)cc2)cc1,46.3% (inactive)
13,Cc1ccc(N)cc1[As]=[As]c1cc(N)ccc1C (stereo not given),-92.9% (active)
14,CCCCCC1(CCBr)C(=O)NC(=O)NC1=O,103% (inactive)
15,N#C[Se]CCCNS(=O)(=O)C1CC2C=CC1C2 (stereo not given),-30% (active)
16,CC[C@H](C)[C@H](NC(=O)NC(C)(C)C)C(=O)N(C)[C@H](C[C@@H](OC(C)=O)c1nc(C(=O)N[C@@H](Cc2ccccc2)C[C@H](C)C(=O)OC)cs1)C(C)C,15.4% (inactive)
17,CCOCC1(CCc2ccccc2)C(=O)NC(=S)NC1=O,119% (inactive)
18,CC(C)CCC(=O)O[C@H]1CC[C@H]2[C@@H]3CCC4=CC(=O)CC[C@]4(C)[C@H]3CC[C@]12C,102% (inactive)
19,O=[N+]([O-])c1ccc(OCc2ccc(S(=O)(=O)F)c(Cl)c2)c(Cl)c1,121% (inactive)
20,CC[C@H](C)[C@H]1O[C@]2(C=C[C@@H]1C)C[C@@H]1C[C@@H](C/C=C(\C)[C@@H](O[C@H]3C[C@H](OC)[C@@H](O[C@H]4C[C@H](OC)[C@@H](NC)[C@H](C)O4)[C@H](C)O3)[C@@H](C)/C=C/C=C3\CO[C@@H]4[C@H](O)C(C)=C[C@@H](C(=O)O1)[C@]34O)O2,-68.8% (active)
